# Reference: PubChem BioAssay (EPA / NIEHS)
# Activity calls are given as the source filed them. How the source made its calls: active means hit-call score of the fitted dose curve at least 0.9, where 1 is the maximum; inactive means score below 0.9.
# System: SRY-box transcription factor 2 (SOX2) Protein Expression, Deisenroth Lab, SOX2 (gene 6657)
# Assay: CCTE_Deisenroth_DEVTOX-GLR_Pluri_SOX2: CCTE's DevTox GLR-Pluri Assay Evaluation of SRY-box transcription factor 2 (SOX2) Protein Expression, Deisenroth Lab (AID 2284428)
# Procedure: CCTE_Deisenroth_DEVTOX-GLR_Pluri assay is a cell-based, multiplex-readout assay that uses RUES2-GLR, a human pluripotent cell line, with measurements taken at 48 hours after chemical dosing in a 384-well microplateCCTE_Deisenroth_DEVTOX-GLR_Pluri_SOX2 is 1 of 4 assay components calculated from the CCTE_Deisenroth_DEVTOX-GLR_Pluri assay and it measures an the percentage of cells in an pluripotent state. Using a type of inducible fluorescent protein reporter, gain-of-signal activity can be used to understand changes in gene expression with fluorescent microscopy. The percentage of SOX2+ cells are determined by calculating the number of SOX2+ cells divided by the cell count. To generalize the intended target to other relatable targets, this assay component is annotated to the transcription factor intended target family, where the subfamily is SRY-related HMG-box.Data from the assay component CCTE_Deisenroth_DEVTOX-GLR_Pluri_SOX2 was analyzed as 1 assay endpoint. The endpoint is the percent change in the SOX2+ cell population relative to the 0.2% DMSO control in the CCTE_Deisenroth_DEVTOX-GLR_Pluri assay. Furthermore, this assay endpoint can be referred to as a primary readout, because this assay has produced multiple assay endpoints where this one serves as a measure of […].
# All assay protocols are aligned to the DevTox GLR-Endo assay workflow. Cells are seeded into 384-well microplates for 24 hours prior to initiating differentiation in defined media for a total duration of 48 hours. A total of two chemical exposures are administered in 24-hour intervals during the 48-hour differentiation period. At the assay termination point, cells are fixed and stained with a fluorescent dye demarcating the nucleus. High-content imaging is used to acquire brightfield and fluorescent channel images across 5 fields per well. Cell identification and mean biomarker fluorescence intensities are calculated with image analysis software to determine the total cell counts for viability assessment and the biomarker expression frequency for each lineage-dependent assay. A typical experimental design tests a 10-point concentration series (1 nM - 200 uM) for 28 compounds in single technical replicate. Assay plate controls include non-differentiated pluripotent cells (baseline control), lineage-specific differentiated cells (differentiation control), and DMSO solvent exposed differentiated cells (solvent control). Experiments typically comprise a minimum of four experimental replicates (n=4).
SMILES,AC50,outcome
O=c1[nH]c(=O)n([C@H]2C[C@H](O)[C@@H](CO)O2)cc1Br,3.42 µM (active),
CCCCCN=C(N)N/N=C/c1c[nH]c2ccc(OC)cc12,7.76 µM (active),
CN1CCN2c3ccccc3Cc3ccccc3C2C1 (centres undefined),24.3 µM (active),
Nc1cccc2c1CN(C1CCC(=O)NC1=O)C2=O (centres undefined),0.0287 µM (active),
CC1=C(/C=C/C(C)=C/C=C/C(C)=C\C(=O)O)C(C)(C)CCC1,1.78 µM (active),
CNC(=O)c1cc(Oc2ccc(NC(=O)Nc3ccc(Cl)c(C(F)(F)F)c3)cc2)ccn1,29.3 µM (active),
COc1cc2ncnc(Nc3ccc(F)c(Cl)c3)c2cc1OCCCN1CCOCC1,,inactive
Cc1ccc(NC(=O)c2ccc(CN3CCN(C)CC3)cc2)cc1Nc1nccc(-c2cccnc2)n1,15.7 µM (active),
O=C(c1ccc(F)cc1)C1CCN(CCn2c(=O)[nH]c3ccccc3c2=O)CC1,19.8 µM (active),
Cc1nc2sccn2c(=O)c1CCN1CCC(=C(c2ccc(F)cc2)c2ccc(F)cc2)CC1,16.9 µM (active),
O=C1Cc2cc(CCN3CCN(c4nsc5ccccc45)CC3)c(Cl)cc2N1,4.27 µM (active),
COc1cc2c(Nc3ccc(Br)cc3F)ncnc2cc1OCC1CCN(C)CC1,,inactive
CCN(CC)CCNC(=O)c1c(C)[nH]c(/C=C2\C(=O)Nc3ccc(F)cc32)c1C,0.432 µM (active),
Cc1nc(Nc2ncc(C(=O)Nc3c(C)cccc3Cl)s2)cc(N2CCN(CCO)CC2)n1,0.621 µM (active),
